Records with an inconclusive call do not appear. Active and inactive are the calls of the source. Calls follow the shape of the dose curve; as a rule, active = well fitted cell-killing curve with a large enough effect; inconclusive = small, poorly fitted or top-dose-only effect; inactive = flat fitted curve, though single readings scatter.
Target: Nicotinamide N-methyltransferase (Homo sapiens) (UniProt P40261)
Test: Confirmatory Screen for Target Class Profiling of Small Molecule Inhibitors of Methyltransferases (AID 1745852)
Conditions: MTase-Glo luminescence, SAH detection, recombinant enzyme; measured here: NNMT max response; stronger effect = lower value

Chain of Nicotinamide N-methyltransferase (Homo sapiens) (P40261 whole entry, looked up): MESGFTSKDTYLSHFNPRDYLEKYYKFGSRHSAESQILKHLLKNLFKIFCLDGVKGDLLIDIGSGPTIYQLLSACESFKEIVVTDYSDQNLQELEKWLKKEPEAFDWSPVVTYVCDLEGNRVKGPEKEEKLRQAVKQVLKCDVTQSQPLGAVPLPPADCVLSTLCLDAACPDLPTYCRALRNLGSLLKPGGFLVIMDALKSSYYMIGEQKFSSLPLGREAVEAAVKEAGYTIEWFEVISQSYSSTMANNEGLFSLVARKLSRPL

Going from CN(C)CCCn1cc(C2=C(c3c[nH]c4ccccc34)C(=O)NC2=O)c2ccccc21 to COc1cccc(-c2cn(-c3ccc(CCN4CCC(O)CC4)cc3)c3ncnc(N)c23)c1, the activity falls from -41.3% to -80.6%.

Compared with C/C(=N\N=C(N)N)c1cc(NC(=O)CCCCCCCCC(=O)Nc2cc(/C(C)=N/N=C(N)N)cc(/C(C)=N/N=C(N)N)c2)cc(/C(C)=N/N=C(N)N)c1, NCC(CNc1nc(Nc2cccc(NC(=O)N3CCCC3)c2)ncc1I)C(=O)c1cccs1 (stereo not drawn) is higher in activity: -74.6% for the first, -36.6% for the second.

For O=C([C@@H]1CCCN(c2ccc3[nH]c(C4(n5cc(Cl)cn5)CC4)nc3n2)C1)N1CCCC1, the activity was 0.992%.

Target: Phenylethanolamine N-methyltransferase (Homo sapiens) (UniProt P11086)
Sequence (P11086 whole entry, looked up): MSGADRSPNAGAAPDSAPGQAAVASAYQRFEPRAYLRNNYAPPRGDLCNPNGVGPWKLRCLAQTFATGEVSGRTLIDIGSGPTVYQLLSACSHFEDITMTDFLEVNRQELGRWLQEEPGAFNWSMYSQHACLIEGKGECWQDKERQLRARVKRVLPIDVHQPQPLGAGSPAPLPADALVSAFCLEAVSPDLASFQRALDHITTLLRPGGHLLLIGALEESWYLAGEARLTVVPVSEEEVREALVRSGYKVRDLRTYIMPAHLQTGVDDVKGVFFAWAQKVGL
Test: as above
Conditions: MTase-Glo luminescence, SAH detection, recombinant enzyme; measured here: PNMT max response; stronger effect = lower value

First: CN(C)CCCn1cc(C2=C(c3c[nH]c4ccccc34)C(=O)NC2=O)c2ccccc21
Second: COc1cccc(-c2cn(-c3ccc(CCN4CCC(O)CC4)cc3)c3ncnc(N)c23)c1
The activity of the first is higher: -44.4% for the first, -84.3% for the second.

Going from C/C(=N\N=C(N)N)c1cc(NC(=O)CCCCCCCCC(=O)Nc2cc(/C(C)=N/N=C(N)N)cc(/C(C)=N/N=C(N)N)c2)cc(/C(C)=N/N=C(N)N)c1 to NCC(CNc1nc(Nc2cccc(NC(=O)N3CCCC3)c2)ncc1I)C(=O)c1cccs1 (stereo not drawn), the activity rises from -75.4% to -13.7%.

In the case of O=C([C@@H]1CCCN(c2ccc3[nH]c(C4(n5cc(Cl)cn5)CC4)nc3n2)C1)N1CCCC1, the activity is reported as 0.881%.

Tested on: not listed separately
Test: NCATS anti-infectives library activity on HEK293 viability as a counter-qHTS vs the C. elegans viability qHTS (AID 1745854);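 also: HEK293 cells exposed to compounds for 24 hr before the viability read; % is scaled to controls: 0 for no effect and ±100 for the full control effect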
Conditions: HEK293 viability counter-screen; series mostly up to 41.8 µM
Outline: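 Counter-screen for cytotoxicity: HEK293, 24 hr, 37C, compounds up to 41.7 uM final (a dilution series, 1:5). Readout CellTiter-Glo luminescence, 10 min RT. Digitonin control, 83.3 uM final.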

With CCC[C@@]1(CCc2ccccc2)CC(O)=C([C@H](CC)c2cccc(NS(=O)(=O)c3ccc(C(F)(F)F)cn3)c2)C(=O)O1 the outcome was “inactive”.
In the case of CCCc1ccc(OCC(=O)N(Cc2nc(-c3cccnc3)no2)C(C)C)cc1, the outcome is reported as “inactive”.
For O=C(Nc1cc(C(F)(F)F)ccc1N1CCCCC1)c1ccncc1, the outcome was “inactive”.
